ADAM17 inh – ADAM17 inhibitors, primary screen, biochemical, QFRET. recombinant ADAM17, EDANS/DABCYL FRET peptide cleavage. inhibition, % at 6.95 µM. actives 0.83% (n = 370,000);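 active = inhibition above the mean of compounds lying between control limits plus 3 SD, set per campaign, cut at about 8.5% in these data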
proKLK7 act – proKLK7 zymogen activators, primary screen, biochemical, fluorescence intensity; AID 652039, 2013; actives 0.9% (n = 370,000); purified proKLK7, EDANS-DABCYL substrate fluorescence; 100% is mature enzyme control, 0% vehicle; activation, % at 7 µM;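 active = activation above the mean of all tested compounds plus 3 SD, computed per campaign excluding outliers beyond control limits, cut at about 13% in these data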
Target sequence (P49862 whole entry, looked up): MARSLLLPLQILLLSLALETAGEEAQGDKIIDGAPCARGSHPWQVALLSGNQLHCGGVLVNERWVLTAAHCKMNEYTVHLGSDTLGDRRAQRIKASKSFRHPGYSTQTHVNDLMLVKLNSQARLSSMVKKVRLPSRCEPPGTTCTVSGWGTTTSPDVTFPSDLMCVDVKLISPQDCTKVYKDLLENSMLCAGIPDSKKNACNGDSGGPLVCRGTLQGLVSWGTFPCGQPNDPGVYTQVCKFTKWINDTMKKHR
FAS TE block – FAS thioesterase domain inhibitors, primary screen, biochemical, fluorescence intensity, uHTS; Fatty acid synthase (Homo sapiens), P49327; recombinant FAS-TE, OMFH fluorogenic substrate, fluorescence endpoint; inhibition, % at 15 µM; actives 0.67% (n = 360,000);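 active = compounds whose normalised, plate-corrected inhibition of enzyme fluorescence in the single-dose primary screen is 50% or more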
ADAM10 inh – human ADAM10 inhibitors, primary screen, biochemical, QFRET, HTS. recombinant ADAM10, EDANS/DABCYL FRET peptide cleavage, 3 h. inhibition, % at 7 µM. actives 0.62% (n = 370,000). AID 720582, 2013;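 active = inhibition above a per-campaign cutoff equal to the mean of compounds falling between control-based bounds plus 3 SD, cut at about 20% in these data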
GRIN3A LBD mod – binders of NR3A ligand-binding domain, primary screen, biophysical, differential scanning fluorimetry, uHTS; AID 1259313, 2017; Tm shift relative to glycine control, % at 25 µM; NR3A LBD differential scanning fluorimetry, Tm shift; 0% = protein alone, 100% = glycine-bound protein; actives 2.5% (n = 340,000); Glutamate receptor ionotropic, NMDA 3A (GRIN3A) ligand-binding domain;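 active = melting temperature shift of at least 10% of the positive control shift, at one fixed dose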
Each line names hits and unclear results; the compound was inactive in the other large screens. Rows were chosen to be rich in hits. Some 4.6% of all compounds tested hit in one or more screens of this group.

Cc1cccc(OCC(=O)Nc2ccc3c(c2)OCO3)c1C	GRIN3A LBD mod 23
COc1cc(/C=C2\SC(=S)N(Nc3ccccc3)C2=O)ccc1O	GRIN3A LBD mod 11
COc1cc(NC(=O)c2ccc(N)nc2)cc(C(=O)Nc2cccc(C(F)(F)F)c2)c1	GRIN3A LBD mod 30
CC(C)CCNC(=S)Nc1ccc(F)cc1	none
Cc1ccc(Nc2nc(-c3ccc(S(=O)(=O)N4CCOCC4)cc3)cs2)cc1Cl	GRIN3A LBD mod 26
O=C(N/N=C/c1ccc(-c2cccc([N+](=O)[O-])c2)o1)c1cccs1	GRIN3A LBD mod 14
Cc1ccccc1Nc1nc(-c2ccccc2)c(C(=O)Nc2cccnc2)s1	none
CCN(CC)C(=O)CC[C@@H]1CC[C@]2(CCCN(Cc3nccs3)C2)O1	none (no result: FAS TE block, GRIN3A LBD mod)
COc1cc(C(=O)Nc2ccc3c(c2)nc(C)n3C)cc(OC)c1OC	none
CCc1cccc2c(/C=N/NC(=O)c3cccc(S(=O)(=O)Nc4ccccc4Cl)c3)c[nH]c12	GRIN3A LBD mod 27
CCOc1ccc(NC(=O)CC2C(=O)N(C)C(=S)N2Cc2ccco2)cc1 (centres undefined)	GRIN3A LBD mod 17
COC(CNC(=O)[C@H](Cc1c[nH]c2ccccc12)NC1(C(=O)NCc2ccccc2)CCCCC1)OC	none (no result: proKLK7 act, FAS TE block, GRIN3A LBD mod)
O=C(CSc1nc2ccccc2n1CC(=O)N1CCCCC1)N1CCCCC1	none
CCOC(=O)Nc1cccc(Nc2ccccc2)c1	GRIN3A LBD mod 27
Cc1ccc(C(=O)N/N=C\c2ccc(-c3ccc(Cl)c(Cl)c3)o2)cn1	GRIN3A LBD mod 12
COc1ccc(S[C@]2(C(=O)N3CCN(c4ncccn4)CC3)CC(=O)N(C(=O)Nc3ccc(C)c(Cl)c3)[C@@H]2c2ccc(OC)cc2)cc1	none (no result: FAS TE block, GRIN3A LBD mod)
O=C1/C(=C/c2ccc(Br)cc2)Oc2cc(O)ccc21	GRIN3A LBD mod 15.9
Cc1ccc(O)c(NC(=O)CSc2n[nH]c(-c3ccccc3)n2)c1	GRIN3A LBD mod 34
C[C@@H]1[C@H](O)[C@@H](C)/C=C/C=C/C=C/C=C/C=C/C=C/C=C/[C@H](OC2O[C@H](C)[C@@H](O)[C@H](N)[C@@H]2O)C[C@@H]2O[C@](O)(C[C@@H](O)C[C@@H](O)[C@H](O)CC[C@@H](O)C[C@@H](O)CC(=O)O[C@H]1C)C[C@H](O)[C@H]2C(=O)O (some centres undefined)	none (no result: FAS TE block, GRIN3A LBD mod)
Cc1ccc(Nc2nc(-c3ccccc3)cs2)nc1	none
COc1ccc(CCN(Cc2cccs2)S(=O)(=O)c2ccc(C)c(C)c2)cc1OC	none (no result: FAS TE block, GRIN3A LBD mod)
O=C(Nc1cccc(C(F)(F)F)c1)NC1CCN(S(=O)(=O)c2ccc(F)cc2)CC1	GRIN3A LBD mod 19
Cc1ccc(NC(=O)O/N=C/c2ccc(N(C)C)cc2)cc1	GRIN3A LBD mod 19
C/C(=N\Nc1nc2ccccc2s1)c1ccc(Br)s1	GRIN3A LBD mod 22.6
CC(C)(C)OC(=O)N1CCC(c2ccc[nH]2)(c2c[nH]c3ccccc23)CC1	none (no result: FAS TE block, GRIN3A LBD mod)
CC(OC(=O)c1ccc([N+](=O)[O-])o1)C(=O)Nc1nc(-c2ccc(F)c(F)c2)cs1 (centres undefined)	GRIN3A LBD mod 15
Nc1cc(-c2ccc(Br)cc2)nn1S(=O)(=O)c1ccccc1	none
O=C(CSc1n[nH]c(-c2ccccc2)n1)c1ccc(O)c(O)c1	GRIN3A LBD mod 12
COC(=O)[C@H]1C[C@@]2(N3CCCC3)c3ccccc3N[C@H]2N1S(C)(=O)=O	none (no result: FAS TE block, GRIN3A LBD mod)
O=C(Nc1ccc(N2CCOCC2)cc1)Nc1ccc(Cl)c(Cl)c1	GRIN3A LBD mod 33.3
O=C(CSc1ncnc2sc3c(c12)CCCC3)Nc1ccc(Oc2ccccc2)cc1	none (no result: FAS TE block, GRIN3A LBD mod)
CN(CCc1ccccn1)C1CC(=O)N(c2ccc(Cl)cc2)C1=O (centres undefined)	GRIN3A LBD mod 14
O=C(NNC(=O)c1ccncc1)Nc1ccccc1	none
COc1ccc(NC(=O)N2CCC(c3nc4ccc(Cl)cc4[nH]3)CC2)cc1OC	none (no result: FAS TE block, GRIN3A LBD mod)
O=C(Nc1ccc([N+](=O)[O-])cc1)Nc1ccc2c(c1)OCCO2	GRIN3A LBD mod 21
C=CC[C@@H](CC(=O)N[C@H](CO)Cc1ccccc1)C(=O)N[C@H](COC(=O)[C@H](CC=C)CC(=O)OC(C)(C)C)Cc1c[nH]c2ccccc12	ADAM17 inh 17, ADAM10 inh 29
CCOC(=O)[C@]12CCCCC/C=C\1N(CCc1ccc(Cl)cc1)C(=O)[C@H]2CC(=O)N1CCCC1	none (no result: FAS TE block, GRIN3A LBD mod)
c1ccc(C2CC(c3ccccc3)n3ncnc3N2)cc1 (centres undefined)	none
O=C(N/N=C/c1ccc(OC(=O)c2ccco2)cc1)c1ccccn1	GRIN3A LBD mod 14
Cc1cc(C)nc(NS(=O)(=O)c2ccc(NS(=O)(=O)c3ccccc3)cc2)n1	none
O=C(OCC#CCSc1nnc(-c2cccc3ccccc23)o1)c1ccccc1	none (no result: proKLK7 act, FAS TE block, GRIN3A LBD mod)
CCOc1ccc(C(NC(=O)/C=C/c2ccco2)c2ccc(OC)c(OC)c2)cc1 (centres undefined)	GRIN3A LBD mod 10
O=S1(=O)c2c(cccc2N2CCC[C@@H]2CO)O[C@@H]2CCN1C2	none (no result: FAS TE block, GRIN3A LBD mod)
C/C(=N\N=C1\NC(=O)C(CC(=O)Nc2ccc(C)c(Cl)c2)S1)C(C)(C)C (centres undefined)	GRIN3A LBD mod 20
Brc1cccc(Nc2nc(-c3cccnc3)cs2)c1	GRIN3A LBD mod 43.0
Cc1ccccc1NC(=S)NNc1ncc(C(F)(F)F)cc1Cl	none
CC(=O)Nc1cccc(NC(=S)Nc2ccc(F)c(Cl)c2)c1	GRIN3A LBD mod 12
O=C(Nc1ncc2c(n1)-c1ccccc1OC2)c1ccc(Cl)cc1Cl	none
CC(C)c1c(C(=O)N/N=C/c2ccc3c(c2)OCO3)nnn1-c1nonc1N	GRIN3A LBD mod 28
COc1ccc(Cn2ccc3ccc(-c4ccc5ccn(Cc6cccc(F)c6)c5c4)cc32)cc1	none (no result: FAS TE block, GRIN3A LBD mod)
COc1ccc(C2CC(c3ccccc3)=NN2C(=O)COC(=O)c2cnc(Cl)c(Cl)c2)cc1 (centres undefined)	none
CCOc1cc(/C=C/c2ccc3cccc([N+](=O)[O-])c3n2)ccc1OCC(=O)N(C)C	none
Cc1cc(NC(=O)/C=C/c2ccc(Cl)cc2)no1	none
CC1CCc2c(sc(/N=C/c3ccco3)c2C(N)=O)C1 (centres undefined)	none
Cc1cccc(-c2nnc(SCC(=O)Nc3cccc4ccccc34)n2Cc2ccco2)c1	none (no result: FAS TE block, GRIN3A LBD mod)
COC(=O)[C@H](CC(C)C)N(CCCc1cn(CC2CCCCC2)nn1)S(=O)(=O)c1ccccc1Br	none (no result: FAS TE block, GRIN3A LBD mod)
O=C(C1CCN(S(=O)(=O)c2ccc3[nH]c(=O)oc3c2)CC1)N1CCCC1	none (no result: FAS TE block, GRIN3A LBD mod)
COc1ccc(NC(=S)NNc2ccc([N+](=O)[O-])cc2S(=O)(=O)Nc2ccc(C)cc2C)cc1	GRIN3A LBD mod 23
S=c1nc(NCc2cccc(Cl)c2)c2ccccc2[nH]1	GRIN3A LBD mod 14.9
CNc1oc(-c2ccccc2F)nc1S(=O)(=O)c1ccc(C)cc1	GRIN3A LBD mod 13
Cc1cc(Nc2ccccc2)nn1C(=O)c1ccc([N+](=O)[O-])cc1	GRIN3A LBD mod 40
O=C1c2ccccc2NC(c2ccccc2Br)N1CCCN1CCOCC1 (centres undefined)	none
CCCc1cc(-c2n[nH]c(=S)n2-c2cccc(C)c2)cs1	GRIN3A LBD mod 13.5
COc1ccc(/C=N\NC(=O)c2cc3c(ccc4ccccc43)o2)cc1O	GRIN3A LBD mod 25.4
O=C(CCN1CCCCCC1)Nc1ccc(F)c(F)c1	GRIN3A LBD mod 673
COc1cccc(/C=N\N2CCN(c3ccc(C)cc3)CC2)c1O	none (no result: FAS TE block, GRIN3A LBD mod)

Screening data deposited in PubChem by several laboratories.
